Records with an inconclusive call do not appear. The source holds several records for some structures; these can differ, active in one and inactive in another. The source made the active and inactive calls. The calls were made as follows: active = hit-call score of the fitted dose curve at least 0.9, where 1 is the maximum; inconclusive = response in the unintended direction; inactive = score below 0.9.
Each molecule was assayed against Estrogen receptor beta (Homo sapiens) (UniProt Q92731) (assay: OT_ER_ERbERb_0480: Odyssey Thera (OT) 8-hour HEK293T Protein-Complementation Assay for Estrogen Receptor-beta/-beta Homodimer (AID 2283357)).
Sequence of Estrogen receptor beta (Homo sapiens) (Q92731 whole entry, looked up, the tested form may be a part): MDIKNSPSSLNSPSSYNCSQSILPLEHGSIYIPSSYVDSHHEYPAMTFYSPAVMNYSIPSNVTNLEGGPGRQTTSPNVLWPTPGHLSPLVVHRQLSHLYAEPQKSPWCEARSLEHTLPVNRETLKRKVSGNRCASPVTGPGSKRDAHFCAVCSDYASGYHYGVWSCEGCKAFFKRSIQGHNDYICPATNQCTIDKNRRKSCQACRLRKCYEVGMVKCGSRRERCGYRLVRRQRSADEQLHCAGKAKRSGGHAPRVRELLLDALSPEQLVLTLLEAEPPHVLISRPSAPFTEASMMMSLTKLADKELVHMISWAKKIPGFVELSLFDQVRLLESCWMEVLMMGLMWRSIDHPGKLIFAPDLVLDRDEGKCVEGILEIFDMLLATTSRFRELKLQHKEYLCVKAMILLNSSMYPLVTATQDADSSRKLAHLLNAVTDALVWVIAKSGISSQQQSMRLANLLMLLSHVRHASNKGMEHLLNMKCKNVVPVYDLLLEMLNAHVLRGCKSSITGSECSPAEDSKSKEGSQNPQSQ
Method: OT_ER_ERbERb_0480 is a cell-based assay that uses HEK293T, a human kidney cell line, with measurements taken at 8 hours after chemical dosing in a 384-well plate.OT_ER_ERbERb_0480 is one of one assay component(s) measured or calculated from the OT_ER_ERbERb_0480 assay. It is designed to make measurements of protein fragment complementation, a form of binding reporter, as detected with fluorescence intensity signals by Protein-fragment Complementation technology.Data from the assay component OT_ER_ERbERb_0480 was analyzed into 1 assay endpoint. This assay endpoint, OT_ER_ERbERb_0480, was analyzed in the positive analysis fitting direction relative to DMSO as the negative control and baseline of activity. Using a type of binding reporter, measures of receptor for gain-of-signal activity can be used to understand the binding at the pathway-level as they relate to the gene ESR2. Furthermore, this assay endpoint can be referred to as a primary readout, because the performed assay has only produced 1 assay endpoint. To generalize the intended target to other relatable targets, this assay endpoint is annotated to the nuclear receptor intended target family, where the subfamily is steroidal.
Protein-fragment complementation assay, or PCA, is a method for the identification and quantification of protein-protein interactions. In the PCA, the proteins of interest ("bait" and "prey") are each covalently linked to fragments of a third protein (e.g. DHFR, which acts as a "reporter"). Interaction between the bait and the prey proteins brings the fragments of the reporter protein in close proximity to allow them to form a functional reporter protein whose activity can be measured. The OT ER beta / ER beta assay is a homodimer PCA of the ligand binding domain (LBD; amino acids 310-547) of human ER beta stably expressed in HEK293T cells. […] Cells are fixed in 4 percent formaldehyde and stained with Draq5 (BioStatus) to identify cells prior to signal detection. Fluorescent signal in the basal state of the assay is very low and is primarily punctuate and cytoplasmic. Modulation of this assay is quantified as an increase in mean fluorescence intensity in the nucleus (for agonists) or in the nucleus and cytoplasm (antagonists) relative to vehicle controls, and can be quantified on a high content imaging device or a laser scanning cytometer. The latter instrument is favored for this assay because of the rapid mode of data acquisition, the ability to acquire data from the entire cell population in a well (as opposed to a fraction of the well on the high content devices) and the larger dynamic range typically achieved with this instrument. To assess sensitivity of the ER beta/ER beta LBD assay to ligand, cells were treated with the ER agonist 17- beta-estradiol (E2) in 10-point concentration- response format for 8 hours and monitored response on a laser scanning plate cytometer (Acumen eX3; TTP Lab Tech).
For `CCc1ccc(C(=O)NN(C(=O)c2cc(C)cc(C)c2)C(C)(C)C)cc1`, the outcome was “inactive”. In the case of `O=[N+]([O-])c1c(Cl)c(Cl)c(Cl)c(Cl)c1Cl`, the outcome is reported as “inactive”. `C[C@H]1[C@H](c2ccc(Cl)cc2)SC(=O)N1C(=O)NC1CCCCC1` was tested, and the outcome was “inactive”. In the case of `CNC(=O)Oc1ccccc1OC(C)C`, the outcome is reported as “inactive”. `Oc1ccc(Cl)cc1Cc1ccccc1` was tested, and the AC50 was 12 µM (active). In the case of `ClC1C(Cl)C(Cl)C(Cl)C(Cl)C1Cl` (centres undefined), the AC50 is reported as 50 µM (active) and the outcome is reported as “inactive”. For `CCC(C)Nc1c([N+](=O)[O-])cc(C(C)(C)C)cc1[N+](=O)[O-]` (centres undefined), the outcome was “inactive”. `COP(=S)(OC)Oc1ccc(SC)c(C)c1` was tested, and the outcome was “inactive”. With `CC(C)N(C(=O)COc1nnc(C(F)(F)F)s1)c1ccc(F)cc1` the outcome was “inactive”. For `CNC(=O)CSP(=S)(OC)OC`, the outcome was “inactive”. With `O=C(NC(=O)c1c(F)cccc1F)Nc1ccc(OC(F)(F)C(F)OC(F)(F)F)c(Cl)c1` (centres undefined) the outcome was “inactive”. With `CC(C)(C)C(O)C(Oc1ccc(Cl)cc1)n1cncn1` (centres undefined) the AC50 was 67.3 µM (active). For `Oc1cc(Cl)ccc1Oc1ccc(Cl)cc1Cl`, the outcome was “inactive”. For `OCCOc1ccccc1`, the outcome was “inactive”. In the case of `CCC(C)(NC(=O)c1cc(Cl)c(C)c(Cl)c1)C(=O)CCl` (centres undefined), the outcome is reported as “inactive”. In the case of `CN1CSC(=S)N(C)C1`, the outcome is reported as “inactive”. With `O=C1c2ccccc2C(=O)N1SC(Cl)(Cl)Cl` the outcome was “inactive”. For `CC(C)(C)C(O)/C(=C\c1ccc(Cl)cc1Cl)n1cncn1` (centres undefined), the outcome was “inactive”. With `CNC(=O)/C=C(\C)OP(=O)(OC)OC` the outcome was “inactive”. With `CCCN(CCOc1c(Cl)cc(Cl)cc1Cl)C(=O)n1ccnc1` the outcome was “inactive”. With `O=C(O)C(F)(F)C(F)(F)C(F)(F)C(F)(F)C(F)(F)C(F)(F)C(F)(F)F` the outcome was “inactive”. For `COP(=S)(OC)Oc1ccc([N+](=O)[O-])cc1`, the outcome was “inactive”. With `O=C(Nc1ccccc1)Nc1cnns1` the outcome was “inactive”. In the case of `COP(=O)(OC)OC=C(Cl)Cl`, the outcome is reported as “inactive”. For `N#CN`, the outcome was “inactive”. `CNC(=O)Oc1cccc(N=CN(C)C)c1` was tested, and the outcome was “inactive”. For `O=[N+]([O-])/N=C1\NCCN1Cc1ccc(Cl)nc1`, the outcome was “inactive”. For `CC1(c2ccc(Oc3ccccc3)cc2)OC(=O)N(Nc2ccccc2)C1=O` (centres undefined), the outcome was “inactive”. With `CCOC1Oc2ccc(OS(C)(=O)=O)cc2C1(C)C` (centres undefined) the outcome was “inactive”. With `N#Cc1c(Cl)c(Cl)c(Cl)c(C#N)c1Cl` the outcome was “inactive”. `O=C(O)CCCOc1ccc(Cl)cc1Cl` was tested, and the outcome was “inactive”. In the case of `Clc1ccccc1-c1nnc(-c2ccccc2Cl)nn1`, the outcome is reported as “inactive”. In the case of `COc1nn(CSP(=S)(OC)OC)c(=O)s1`, the outcome is reported as “inactive”.
